Assay outcomes: PubChem, National Center for Advancing Translational Sciences (NCATS)
The full list was thinned out, with hits kept by preference.
ALOX12 inhib – blocks human 12-lipoxygenase activity; purified 12-hLO, xylenol orange hydroperoxide absorbance; Potency, µM (highest dose often 57.1 µM), for the others: at the top dose activity change, negative = inhibition, hits mostly inhibitors; hit rate 0.12% among 150,000; further: nearly all actives have a fitted effect of over 55% in size
Target sequence (P18054 whole entry, looked up): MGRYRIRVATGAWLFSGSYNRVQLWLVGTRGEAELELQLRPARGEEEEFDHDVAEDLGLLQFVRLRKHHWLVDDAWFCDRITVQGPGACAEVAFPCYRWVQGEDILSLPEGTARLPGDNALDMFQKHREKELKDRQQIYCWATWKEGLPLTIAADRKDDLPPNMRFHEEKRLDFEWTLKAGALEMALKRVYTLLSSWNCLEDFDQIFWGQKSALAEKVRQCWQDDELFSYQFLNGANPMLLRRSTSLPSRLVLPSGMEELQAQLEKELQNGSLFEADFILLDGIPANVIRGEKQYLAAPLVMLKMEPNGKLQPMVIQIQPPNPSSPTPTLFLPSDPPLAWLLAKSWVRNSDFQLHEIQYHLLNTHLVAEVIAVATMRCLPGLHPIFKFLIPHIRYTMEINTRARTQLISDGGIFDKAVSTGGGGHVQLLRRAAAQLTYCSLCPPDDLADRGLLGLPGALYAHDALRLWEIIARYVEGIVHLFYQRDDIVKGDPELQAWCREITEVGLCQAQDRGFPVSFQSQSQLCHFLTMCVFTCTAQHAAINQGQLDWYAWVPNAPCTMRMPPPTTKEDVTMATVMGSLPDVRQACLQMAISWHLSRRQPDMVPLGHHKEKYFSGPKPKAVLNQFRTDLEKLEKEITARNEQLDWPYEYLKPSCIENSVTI
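150 nM 12hLO, 25 mM Hepes pH 7.0 + 0.01% Triton X-100; cpd preinc 15 min RT; 40 uM arachidonic acid, 30 min RT; Fe-XO 30 min; A573/A405 ratio as read-out.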
15-hLO-2 inh – 15-hLO-2 (ALOX15B) enzyme inhibition; O15296; purified 15hLO-2, xylenol orange hydroperoxide absorbance; Potency, µM (doses to about 57.1 µM), for inactives: at the highest dose activity change, negative = inhibition, usual class: inhibitors; hit rate 0.56% among 110,000; AID 881; further: nearly all actives have a fitted effect of over 60% in size
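Purified human 15hLO-2 (50 nM) preincubated 15 min with compound, then 45 uM arachidonic acid for 90 min at RT in 25 mM Hepes pH 7.5, 0.01% Triton X-100. Hydroperoxide detected by Fe-xylenol orange; 573/405 nm absorbance ratio.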
Active calls of the source: *; ? = inconclusive; . = no result shown; [ ] = remark or other dose. The call rests on the fitted dose curve; in most records, active means well fitted curve in the direction sought with a large enough effect; inconclusive means small, poorly fitted or top-dose-only effect, or another doubt; inactive means no such curve, though single readings can be large; an effect the other way counts as inactive or inconclusive. On the % scale 0 is the no-effect control and ±100 the full control effect; potency means the concentration at half of the fitted maximal effect.

SMILES	ALOX12 inhib	15-hLO-2 inh
O=C1NN(c2ccccc2)C(=O)/C1=C\c1cccc(OC(=O)c2cccs2)c1	?	16µM*
CC1=C(CC[C@H](C)CO)O[C@@H]2C[C@@H]3[C@H]4CC[C@H]5C[C@@H](O)CC[C@]5(C)[C@@H]4CC(=O)[C@@]3(C)[C@@H]12	3%[11.4 µM]	-7%[11.4 µM]
Oc1ccccc1NCC(O)Cn1ccc2ccccc21 (stereo not given)	-26%	13µM*
C[C@]12C[C@@](C)(C=C1/C=C/c1ccc(C(F)(F)F)cc1)C(=O)C[C@H]2c1ccc(C(F)(F)F)cc1	-5%	.
O=C(O)c1ccc2cc(-c3ccc(O)c(C45CC6CC(CC(C6)C4)C5)c3)ccc2c1	?	7.9µM*
COC(=O)C1=C(C(=O)OC)[C@@H]2N(Cc3ccccc3)c3ccccc3[C@@]23C[C@@H](C(=O)OC)N(C(=O)c2ccco2)C3=N1	-2%[11.4 µM]	.
Cc1cccc([N+](=O)[O-])c1C	-3%	3%
O=c1c2ccccc2sn1-c1cc(S(=O)(=O)N2CCOCC2)ccc1N1CCCC1	0.5µM*	1µM*
CC(C)N1C(=O)CC(Nc2ccc(N3CCOCC3)cc2)C1=O (stereo not given)	?	25µM*
Cc1ccccc1/C=C\C1=NCCN1	-3%	-7%
CCN1CCN(c2nc3ccccc3nc2C(C#N)S(=O)(=O)c2ccc(C)cc2)CC1 (stereo not given)	0%	-10%
S=C(NCCc1ccccc1)NC1CCCCCC1	?	25µM*
Cc1cc(C)c(NC(=S)NC(NC(=O)c2ccccc2)C(Cl)(Cl)Cl)c(C)c1 (stereo not given)	4%	.
Nc1cc(-c2ccccc2)ccc1O	?	13µM*
Cc1ccc(C(=O)NC(=S)Nc2ccccc2C(F)(F)F)cc1C	22µM*	25µM*
Cc1ccc2nc(-c3ccc(N)cc3)sc2c1S(=O)(=O)O	-1%	-15%
CCC(=O)OCN1C(=O)C=CC1=O	-4%[11.4 µM]	6%[11.4 µM]
O=C(NCc1ccc2[nH]c3c(c2c1)CCCC3)N1CCOCC1	-5%	-6%
COC(=O)c1ccc2c(c1)SC1=C(CCCC1=O)N2	-17%	?
COc1ccc(/C=N/NC(=O)C(=O)/C=C2\NC3(CCCC3)Cc3ccccc32)cc1	-3%	.
O=C1CC(=O)N(c2ccccc2)N1c1ccccc1	-11%	.
CC(C)(C)NC(=S)Nc1ccc(Br)cc1	-27%	-30%
N#C/C(=C/c1ccc(N2CCOCC2)o1)c1ccc(Cl)cc1	?	10µM*
CC(C)c1cccc2nc3c(c([Si](C)(C)C)c12)Cn1c-3cccc1=O	-5%	-17%
COc1ccc(/C=C2\CCCC3C2=NC(=S)NC3c2ccc(OC)cc2)cc1 (stereo not given)	14µM*	.
SMILES	ALOX12 inhib	15-hLO-2 inh
c1ccc(C2=Nc3ccccc3SC2c2nc3ccccc3[nH]2)cc1 (stereo not given)	?	25µM*
O=C(O)[C@@H]1CCCN1Cc1ccc2c(c1)OCO2	1%[11.4 µM]	6%[11.4 µM]
COc1cc(NC(=S)NCCC(c2ccccc2)c2ccccc2)c(OC)cc1Cl	22µM*	.
COCC1=C2c3ccccc3[C@@H]3CNC(=O)C3(C(=O)OC)C[C@@H]2n2c(=O)n(-c3ccccc3)c(=O)n2C1 (stereo not given in full)	2%	.
CC(=O)N1CCN(c2ccc(NCc3cccs3)cc2)CC1	?	25µM*
O=C(NC(=S)NCCc1ccccc1)c1ccccc1	18µM*	13µM*
CC1=C(C)/C(=N\OS(=O)(=O)c2ccc(C)cc2)C=CC1=O	2%	.
C[C@H](NC(=O)N1CCc2nc(-c3ccccc3)c3c(c2C1)CO[C@@H](C)C3)c1ccccc1	1%[11.4 µM]	.
Cc1ccc(S(=O)(=O)C(C#N)c2nc3ccccc3nc2N2CCCC2)cc1 (stereo not given)	28µM*	?
CN(C)c1ccc(N2CN=C3SCC(=O)N3C2)cc1	-13%	16µM*
CC(=O)c1sc2nc(-c3cccs3)ccc2c1N	-23%	?
Cc1ccc(-n2sc3ccccc3c2=O)cc1S(=O)(=O)N1CCCCC1	3.2µM*	0.63µM*
Nc1c(N=Nc2ccc(-c3ccc(N=Nc4cc(S(=O)(=O)O)c5ccccc5c4N)cc3)cc2)cc(S(=O)(=O)O)c2ccccc12	?	3.2µM*
Cc1ccc(SCCNC(=S)Nc2ccc(C)c(C)c2)cc1	25µM*	.
CN(C)C[C@H]1CCC[C@@H](CN(C)C)C1=O	-6%[11.4 µM]	7%[11.4 µM]
COc1ccc(NC(=O)CSc2nc3ccccc3c3nc4ccccc4n23)cc1	-1%	.
CN1CCc2c(cc(O)c(O)c2Cl)[C@H](c2cccc(Cl)c2)C1	-11%	?
O=C1[C@@H]2[C@@H]3C=C[C@H]([C@@H]2C(=O)N1CN1CCSCC1)[C@@H]1[C@@H]2C(=O)N(CN4CCSCC4)C(=O)[C@@H]2[C@H]31	7%[11.4 µM]	-5%[11.4 µM]
N#Cc1cccc(NC(=O)CSc2ccc3c4c(cccc24)C(=O)c2ccccc2-3)c1	-2%	13µM*
O=C(/C=C/c1ccc2c(c1)OCO2)c1cccs1	-25%	-2%
Nc1ccc(N=Nc2ccc(-c3ccc(O)cc3)cc2)c2ccc(S(=O)(=O)O)cc12	-7%[11.4 µM]	2.5µM*
CCC(=O)/C=C1/Sc2ccccc2N1CC	-5%	.
O=C(O)[C@H](CCc1ccccc1)N1C(=O)c2ccccc2C1=O	0%[11.4 µM]	-11%[11.4 µM]
CCOc1cc(/C=C2/C(=O)N(c3ccccc3)N=C2C)ccc1OC(=O)c1ccco1	-12%	?
O=C(COc1ccc(Cl)cc1Cl)NC(=S)N1CCCc2ccccc21	-15%	?
SMILES	ALOX12 inhib	15-hLO-2 inh
COc1ccc2ccccc2c1C1CC(=O)N2CN(Cc3ccco3)CSC2=C1C#N (stereo not given)	-13%	13µM*
N[C@H](C(=O)O)[C@@H](O)c1cnc[nH]1	-4%[11.4 µM]	-7%[11.4 µM]
Cc1cccc(N2CCN(C(=O)Cn3sc4nc(C)cc(C)c4c3=O)CC2C)c1 (stereo not given)	?	1µM*
O=C(NCc1ccncc1)C1CCCCC1	5%	-6%
CCOC(=O)c1c(-c2ccc(-c3ccccc3)cc2)csc1NC(=O)C1C2CCC(O2)C1C(=O)O (stereo not given)	-6%	20µM*
CC(=O)Nc1nc2ccccc2n1CCOc1ccccc1	-3%	6%
C[N+](C)(C)c1cc2c(nn1)Nc1ccccc1S2	9%[11.4 µM]	7%[11.4 µM]
O=C(O)CC[P+](c1ccccc1)(c1ccccc1)c1ccccc1	7%[11.4 µM]	3%[11.4 µM]
COc1ccc(-c2nc(-c3ccccc3)oc2Nc2c(C)cccc2C)cc1	-2%	.
O=C(NC(=S)NCC1COc2ccccc2O1)c1ccccc1 (stereo not given)	13µM*	.
Cc1ccc2c(c1)N[C@H](c1ccc(C(=O)O)cc1)c1cccn1-2	-7%[11.4 µM]	-9%[11.4 µM]
O=C1NCCCc2c1oc1ccc(O)cc21	-2%	?
NC[C@@H]1O[C@@H](O[C@H]2[C@@H](O)[C@H](O[C@@H]3[C@H](O)[C@H](N)C[C@H](N)[C@H]3O[C@@H]3O[C@@H](CO)[C@H](O)[C@H](O)[C@@H]3N)O[C@H]2CO)[C@H](N)[C@H](O)[C@@H]1O	3%	2%
COc1ccc(/C=C/c2cc(O)cc(O[C@H]3OC(CO)C(O)C(O)C3O)c2)cc1 (stereo not given in full)	1%	0%
COc1ccc(/C=N/NC(=S)NCc2ccccc2)cc1OC	-6%	.
CCOc1cc(NC(=S)Nc2ccccc2)c(OCC)cc1NC(=O)c1ccc(OC)cc1	-25%	25µM*
CCOC(=O)C1=C(O)/C(=C\c2cccc(OC)c2)N=C1C	-4%	-24%
CC1CCN(c2ccc(NC(=S)NC(=O)c3ccc(-c4cccc([N+](=O)[O-])c4)o3)cc2)CC1	-18%	?
Fc1ccccc1NC(=S)NCCc1ccccc1	-5%	-15%
O=C(NC(=S)Nc1ccc(Oc2ccc(Cl)cc2)cc1)c1ccccc1	13µM*	?
CC[n+]1c(/C=C2\C=C(C)CC(C)C2)sc2ccccc21 (stereo not given)	-27%	?
COc1ccc(C2CC(=O)N3CN(Cc4ccco4)CSC3=C2C#N)cc1 (stereo not given)	-16%	-29%
CCOC(=O)c1c(-c2ccc(C)o2)csc1NC(=O)CN1CCOCC1	-2%	0%
